For seven molecules, growth results are on record in PubChem BioAssay (NCI).

The panel holds about 83,000 compounds, 20% with a hit somewhere; the sample as a whole holds those more often.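 Compound tested at a single concentration for 48 hours in 96-well plates; a percent growth value below 10 was scored as active.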 Unmarked numbers belong to inactive results. Calls of active or inactive are those of the source.

Among the test systems are NCI-H23 lung; NCI-H226 lung; NCI-H322M lung; HOP-62 NSCLC; NCI-H460 lung; HOP-92 NSCLC; NCI-H522 lung; A549/ATCC NSCLC; 786-0 renal; COLO 205 colon; DU-145 prostate; K-562 leukemia; MALME-3M melanoma; MDA-MB-231 breast; RXF 393 renal; SF-268 CNS; SF-295 CNS; SF-539 CNS; UACC-257 melanoma; M14 melanoma.
Holding throughout (assay): NCI-60 one-dose screen, 48 h (100 = growth as untreated, 0 = no growth, -100 = all killed)
Holding throughout (conditions): 10 µM unless noted

Take `CC(C)(C)c1nc(-c2cccc(NS(=O)(=O)c3c(F)cccc3F)c2F)c(-c2ccnc(N)n2)s1`: the growth was 63.6% in the experiment with NCI-H23 lung; 84.5% in the experiment with NCI-H226 lung; 90.3% in the experiment with NCI-H322M lung; 77.1% in the experiment with HOP-62 NSCLC; 74.4% in the experiment on NCI-H460 lung; 92.9% in the experiment with HOP-92 NSCLC. Further, the growth with NCI-H522 lung is 57.5%; with A549/ATCC NSCLC, 53.6%; in the experiment on 786-0 renal it was 91.9%; in the experiment on COLO 205 colon, -5.08% (active); in the experiment with DU-145 prostate it was 105%; with K-562 leukemia, 50.8%. For the same molecule, the growth is 21.8% with MALME-3M melanoma; 47.1% in the experiment on MDA-MB-231 breast; 90% in the experiment on RXF 393 renal; 105% in the experiment on SF-268 CNS; 112% with SF-295 CNS; 114% in the experiment with SF-539 CNS. In addition, the growth in the experiment on UACC-257 melanoma is 25.2%; with M14 melanoma, 32%.
As for `Cc1nc2cc(-c3nn(C(C)C)c4ncnc(N)c34)ccc2o1`, the growth with NCI-H23 lung was -0.166% (active); with NCI-H226 lung it was -20.5% (active); in the experiment with NCI-H322M lung, -23.2% (active); with HOP-62 NSCLC it was -36.3% (active); with NCI-H460 lung it was 3.28% (active); with HOP-92 NSCLC, -40.4% (active). Further, the growth in the experiment with NCI-H522 lung is -11.5% (active); with A549/ATCC NSCLC, -29.2% (active); in the experiment with 786-0 renal, -29.5% (active); with COLO 205 colon, -24.9% (active); with DU-145 prostate, 1.98% (active); in the experiment on K-562 leukemia, 10.4%. Besides, the growth was -38.7% (active) with MALME-3M melanoma; -9.12% (active) in the experiment with MDA-MB-231 breast; -54.3% (active) in the experiment on RXF 393 renal; 4.35% (active) in the experiment with SF-268 CNS; -53.9% (active) in the experiment with SF-295 CNS; -61.7% (active) in the experiment with SF-539 CNS. In addition, the growth with UACC-257 melanoma was -45.3% (active); in the experiment on M14 melanoma, -7.38% (active).
On to `CCN1CCN(Cc2ccc(-c3cc4c(N[C@H](C)c5ccccc5)ncnc4[nH]3)cc2)CC1`, for which the growth with NCI-H23 lung was 42.3%; in the experiment with NCI-H226 lung, 50.9%; with NCI-H322M lung it was -2.25% (active); in the experiment on HOP-62 NSCLC, 28.5%; in the experiment with NCI-H460 lung, 21.9%; with HOP-92 NSCLC, 21.4%. Moreover, the growth was 6.19% (active) in the experiment with NCI-H522 lung; 17.5% in the experiment with A549/ATCC NSCLC; 50.3% in the experiment with 786-0 renal; -21.4% (active) in the experiment on COLO 205 colon; 40.5% with DU-145 prostate; 5.11% (active) in the experiment with K-562 leukemia. Further, the growth with MALME-3M melanoma was 1.62% (active); with MDA-MB-231 breast, 30.3%; in the experiment with RXF 393 renal it was 26.4%; with SF-268 CNS it was 52%; in the experiment with SF-295 CNS, 68.8%; in the experiment with SF-539 CNS, 60.5%. Moreover, the growth with UACC-257 melanoma was -5.38% (active); in the experiment on M14 melanoma it was 7.83% (active).
As to `CN1CC[C@H](c2c(O)cc(O)c3c(=O)cc(-c4ccccc4Cl)oc23)[C@H](O)C1`, the growth in the experiment on NCI-H23 lung is -17.3% (active); with NCI-H226 lung, 3.69% (active); in the experiment with NCI-H322M lung, -5.32% (active); with HOP-62 NSCLC it was -17.2% (active); with NCI-H460 lung it was 3.22% (active); with HOP-92 NSCLC, -6.87% (active). Moreover, the growth with NCI-H522 lung was -23.9% (active); with A549/ATCC NSCLC, 5.9% (active); in the experiment with 786-0 renal, 7.41% (active); with COLO 205 colon, -55% (active); in the experiment with DU-145 prostate, 9.08% (active); in the experiment on K-562 leukemia, 6.14% (active). In addition, the growth in the experiment with MALME-3M melanoma was -45.3% (active); with MDA-MB-231 breast, 1.35% (active); with RXF 393 renal, -65.5% (active); with SF-268 CNS, 4.21% (active); in the experiment on SF-295 CNS, 8.48% (active); in the experiment with SF-539 CNS, -28% (active). For the same molecule, the growth in the experiment with UACC-257 melanoma was -23.8% (active); in the experiment on M14 melanoma, -50.1% (active).
As to `S=C(NCc1ccc2c(c1)OCO2)N1CCN(c2ncnc3c2oc2ccccc23)CC1`, the growth was 44.1% with NCI-H23 lung; 28.7% with NCI-H226 lung; 35.3% in the experiment on NCI-H322M lung; 30.7% with HOP-62 NSCLC; 31.8% in the experiment on NCI-H460 lung; 38.1% in the experiment on HOP-92 NSCLC. Also, the growth in the experiment with NCI-H522 lung was 22.6%; with A549/ATCC NSCLC it was 25.6%; in the experiment with 786-0 renal, 47.5%; with COLO 205 colon, 4.16% (active); in the experiment on DU-145 prostate it was 35.4%; with K-562 leukemia, 19.4%. For the same molecule, the growth was 51.1% with MALME-3M melanoma; 57.1% in the experiment with MDA-MB-231 breast; 50.7% in the experiment on RXF 393 renal; 42.2% in the experiment on SF-268 CNS; 26.4% with SF-295 CNS; 39.7% in the experiment on SF-539 CNS. For the same molecule, the growth in the experiment on UACC-257 melanoma is 9.31% (active); in the experiment with M14 melanoma, 35.2%.
Consider `Cn1ncc(Cl)c1-c1cc(C(=O)N[C@H](CN)Cc2cccc(F)c2)sc1Cl`, for which the growth is 33.4% in the experiment on NCI-H23 lung; 34.5% in the experiment on NCI-H226 lung; 28.6% with NCI-H322M lung; 25.4% in the experiment with HOP-62 NSCLC; 8.53% (active) in the experiment on NCI-H460 lung; -27.5% (active) with HOP-92 NSCLC. Moreover, the growth is 6.11% (active) in the experiment with NCI-H522 lung; 18.4% with A549/ATCC NSCLC; -14.3% (active) in the experiment on 786-0 renal; -73.9% (active) in the experiment on COLO 205 colon; 44.4% in the experiment with DU-145 prostate; -21.1% (active) in the experiment on K-562 leukemia. For the same molecule, the growth in the experiment on MALME-3M melanoma is -73.8% (active); with MDA-MB-231 breast, -9.49% (active); in the experiment with RXF 393 renal, -36.5% (active); with SF-268 CNS it was 27%; in the experiment with SF-295 CNS, -12.5% (active); with SF-539 CNS it was -31.5% (active). For the same molecule, the figures for the growth in the experiment on UACC-257 melanoma and with M14 melanoma were -87.7% (active) and -54.8% (active), respectively.
For the molecule `Cc1cc(C(O)CN(C)C)cc2c1ccc1cc(C(C)C)ccc12` (stereo not given), the growth with NCI-H23 lung is 30.1%; with NCI-H226 lung, 33.6%; in the experiment with NCI-H322M lung, -10.1% (active); in the experiment with HOP-62 NSCLC it was 50.2%; in the experiment with NCI-H460 lung, -35.7% (active); in the experiment with HOP-92 NSCLC, 5.86% (active). Also, the growth is -25% (active) in the experiment on NCI-H522 lung; 32.9% in the experiment with A549/ATCC NSCLC; 14.5% in the experiment on 786-0 renal; -78.1% (active) with COLO 205 colon; 55.7% in the experiment on DU-145 prostate; -20.2% (active) in the experiment with K-562 leukemia. Also, the growth in the experiment with MALME-3M melanoma is -77.3% (active); in the experiment on MDA-MB-231 breast, -35.1% (active); in the experiment with RXF 393 renal, -47.8% (active); in the experiment on SF-268 CNS, 62.2%; in the experiment on SF-295 CNS it was -66.1% (active); with SF-539 CNS, 71.5%. Besides, the growth was -74.4% (active) in the experiment on UACC-257 melanoma and -100% (active) in the experiment on M14 melanoma.
